Data taken from PubChem BioAssay (NCATS).
Where “and” joins values, the source holds several entries; their conditions need not be identical. Equal entries are not always repeated. Inconclusive results are not listed. Calls of active or inactive are those of the source. Unless noted, the call rests on the fitted dose curve; in most records, active means well fitted curve in the direction sought with a large enough effect; inconclusive means small, poorly fitted or top-dose-only effect, or another doubt; inactive means no such curve, though single readings can be large; an effect the other way counts as inactive or inconclusive.

How the values were obtained:
[1] = molecular target: Cellular tumor antigen p53 (Homo sapiens) (UniProt P04637); experiment: Primary qHTS for small molecule compounds that upregulate eGFP-tagged delta133p53alpha (in N-terminal) cells. (AID 2060322); details: NCI-H358 eGFP-delta133p53alpha fluorescence, 24 h; activation: stronger effect = higher value;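 further: cells pre-induced with doxycycline then dosed without doxycycline; series mostly up to about 56 µM; 0% = DMSO vehicle and 100% = reference activator; nearly all actives have a fitted effect of over 75% in size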
Procedure, shortened: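 NCI-H358 cells pre-induced 24 h with 10 ng/ml doxycycline for eGFP-delta133p53alpha, plated dox-free and exposed 24 h at 37C to titrated compounds. Fixed, Hoechst-stained; gated GFP peak intensity by laser scanning cytometry, normalized to DMSO (0%) and 57.5 uM 5-azacytidine (100%).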

[2] = molecular target: Cellular tumor antigen p53 (Homo sapiens) (UniProt P04637); experiment: Primary qHTS for small molecule compounds that upregulate eGFP-tagged delta133p53alpha (in C-terminal) cells. (AID 2060324);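 further: 0% = DMSO wells and 100% = 57.5 µM 5-azacytidine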
Procedure, shortened: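 Doxycycline (100 ng/ml, 24 h) first induced the eGFP fusion in NCI-H358 C-terminal-tag cells. Washed-out cells then received titrated compounds for 24 h at 37 °C before paraformaldehyde fixation, Hoechst staining and cytometric GFP quantification.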

[3] = molecular target: Aldehyde dehydrogenase, mitochondrial (Homo sapiens) (UniProt P05091); experiment: qHTS for Inhibitors of the Aldehyde Dehydrogenase Family (ALDH2) Validation screens (AID 2061302; active means well fitted inhibition curve with a large enough effect; title and protocol of this record describe different tests;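 further: plate controls were DMSO vehicle for no effect and maximal DPI positive control response for full effect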)
[4] = molecular target: Retinaldehyde dehydrogenase 3 (Homo sapiens) (UniProt P47895); experiment: qHTS for Inhibitors of the Aldehyde Dehydrogenase Family (ALDH1A3) Validation screen (AID 2061312); further: on the % scale 0 is the no-effect control and ±100 the full control effect; nearly all actives have a fitted effect of over 45% in size

Sequence of Cellular tumor antigen p53 (Homo sapiens) (P04637 whole entry, looked up, the tested form may be a part): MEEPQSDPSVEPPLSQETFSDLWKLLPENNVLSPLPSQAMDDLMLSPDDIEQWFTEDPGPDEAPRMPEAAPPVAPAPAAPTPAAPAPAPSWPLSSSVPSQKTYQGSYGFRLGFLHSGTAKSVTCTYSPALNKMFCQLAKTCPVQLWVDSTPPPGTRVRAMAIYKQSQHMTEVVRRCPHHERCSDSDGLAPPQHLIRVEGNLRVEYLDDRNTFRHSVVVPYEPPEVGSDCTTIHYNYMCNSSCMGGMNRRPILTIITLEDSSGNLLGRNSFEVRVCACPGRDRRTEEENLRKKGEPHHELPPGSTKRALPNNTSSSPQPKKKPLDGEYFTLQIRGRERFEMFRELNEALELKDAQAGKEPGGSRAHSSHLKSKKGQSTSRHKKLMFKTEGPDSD

CNc1ncnc2c1ncn2[C@H]1C[C@H](OP(=O)(O)O)[C@@H](COP(=O)(O)O)O1
inactive: activation [1] 3.4% | Potency [2] | Potency [3] | Potency [4]

NCCCCC(=O)O
inactive: activation [1] -27.1% | Potency [2] | Potency [3] | Potency [4]

C[N+](C)(C)CCCCCCCCCC[N+](C)(C)C
inactive: activation [1] -20.9% and 13% | Potency [2] | Potency [3] | Potency [4]

CN1C2CCCC1CC(NC(=O)c1nn(C)c3ccccc13)C2 (stereo unspecified)
inactive: activation [1] -4.74% | Potency [2] | Potency [3] | Potency [4]

N[C@H](CO)C(=O)O
inactive: activation [1] 9.85% | Potency [2] | Potency [3] | Potency [4]

CSc1nc(N)c2ncn([C@@H]3O[C@H](COP(=O)(O)OP(=O)(O)O)C(O)[C@H]3O)c2n1 (stereo partly specified)
inactive: activation [1] -2.39% | Potency [2] | Potency [3] | Potency [4]

CN1CCN(C2Cc3ccccc3Sc3ccc(Cl)cc32)CC1 (stereo unspecified)
inactive: activation [1] -14.1% | Potency [2] | Potency [3] | Potency [4]

c1ccc(C2CN3CCSC3=N2)cc1 (stereo unspecified)
inactive: activation [1] 27% | Potency [2] | Potency [3] | Potency [4]

CC(=O)c1ccc2c(c1)N(CCCN(C)C)c1ccccc1S2
inactive: activation [1] 3.95% and -33.1% | Potency [2] | Potency [3] | Potency [4]

N[C@@H](Cc1cnc[nH]1)C(=O)O
inactive: activation [1] 30.1% | Potency [2] | Potency [3] | Potency [4]

Nc1nc(Cl)nc2c1ncn2[C@@H]1O[C@H](COP(=O)(O)OP(=O)(O)OP(=O)(O)O)[C@@H](O)[C@H]1O
inactive: activation [1] -39.8% | Potency [2] | Potency [3] | Potency [4]

NC1=NCC2c3ccccc3Cc3ccccc3N12 (stereo unspecified)
inactive: activation [1] -14.2% and -12.4% | Potency [2] | Potency [3] | Potency [4]

COCCOC(=O)C1=C(C)NC(C)=C(C(=O)OC/C=C/c2ccccc2)C1c1cccc([N+](=O)[O-])c1 (stereo unspecified)
inactive: activation [1] 8.47% and -12.4% | Potency [2] | Potency [3] | Potency [4]

CN1C2CC(OC(=O)[C@H](CO)c3ccccc3)CC1C1OC12 (stereo partly specified)
inactive: activation [1] -3.28% | Potency [2] | Potency [3] | Potency [4]

CN1C2CCC1CC(OC(c1ccccc1)c1ccccc1)C2 (stereo unspecified)
inactive: activation [1] -19.6% | Potency [2] | Potency [3] | Potency [4]

NC(CCCP(=O)(O)O)C(=O)O (stereo unspecified)
inactive: activation [1] 34.5% | Potency [2] | Potency [3] | Potency [4]

CSc1ccccc1N1CCN(CCCCCC(=O)NC2CCCc3ccccc32)CC1 (stereo unspecified)
inactive: activation [1] -61.7% | Potency [2] | Potency [3] | Potency [4]

O=C(c1ccc(OCCCc2cnc[nH]2)cc1)C1CC1
inactive: activation [1] 6.88% | Potency [2] | Potency [3] | Potency [4]

N=S(=O)(O)Cc1noc2ccccc12
inactive: activation [1] -35.5% | Potency [2] | Potency [3] | Potency [4]

c1ccc2nc(C3=NCCN3)ccc2c1
inactive: activation [1] 5.83% | Potency [2] | Potency [3] | Potency [4]

CCn1c(=O)[nH]c2cc(Cl)c(Cl)cc21
inactive: activation [1] -55.4% | Potency [2] | Potency [3] | Potency [4]

Nc1ncnc2c1nc(Sc1ccc(Cl)cc1)n2[C@H]1OC2COP(=O)(O)O[C@@H]2C1O (stereo partly specified)
inactive: activation [1] 27.8% | Potency [2] | Potency [3] | Potency [4]

C[C@]12CC[C@@H]3c4ccc(O)cc4CC[C@H]3[C@@H]1CCC2=O
inactive: activation [1] 11.7% | Potency [2] | Potency [3] | Potency [4]

N[C@H](C(=O)O)[C@H](Cc1ccccc1)C(=O)O
inactive: activation [1] 1.24% | Potency [2] | Potency [3] | Potency [4]

O=C(O)CC[C@@H](C(=O)O)N1C(=O)c2ccccc2C1=O
inactive: activation [1] -14.6% | Potency [2] | Potency [3] | Potency [4]

C=C1C[C@@]23CC[C@H]4[C@@](C)(CCC[C@@]4(C)C(=O)OC4OC(CO)C(O)C(O)C4O)[C@@H]2CC[C@]1(OC1OC(CO)C(O)C(O)C1OC1OC(CO)C(O)C(O)C1O)C3 (stereo partly specified)
inactive: activation [1] -5.25% | Potency [2] | Potency [3] | Potency [4]

C[C@]12C=CC(=O)C=C1CC[C@H]1[C@@H]3C[C@@H](O)[C@](O)(C(=O)CO)[C@@]3(C)C[C@H](O)[C@@]12F
inactive: activation [1] 10.9% and -4.1% | Potency [2] | Potency [3] | Potency [4]

CN(C)CC/C=C1\c2ccccc2COc2ccccc21
inactive: activation [1] -10.9% and -21.6% | Potency [2] | Potency [3] | Potency [4]

O=c1n(CCCN2CCN(c3cccc(Cl)c3)CC2)nc2ccccn12
inactive: activation [1] -7.53% and 33.4% and -0.284% | Potency [2] | Potency [3] | Potency [4]
